Screens from PubChem BioAssay.
This is a sample that favours compounds with a hit; in the whole collection about 1.7% have one here.
GLP-1R inv ag = acts as inverse agonist at human GLP-1 receptor | HEK293 GLP-1R CRE-luciferase, luminescence, 24 h; GLP-1R form is constitutively active | Potency, µM (highest dose often 38.3 µM), without a hit: at the highest dose activity change, negative = inhibition, most hits filed as inhibitors | 410,000 tested, 1.6% active | AID 624417; note: % is set by controls: 0 for no effect and ±100 for the full control effect; nearly all actives have a fitted effect of over 55% in size
Target sequence (P43220 whole entry, looked up): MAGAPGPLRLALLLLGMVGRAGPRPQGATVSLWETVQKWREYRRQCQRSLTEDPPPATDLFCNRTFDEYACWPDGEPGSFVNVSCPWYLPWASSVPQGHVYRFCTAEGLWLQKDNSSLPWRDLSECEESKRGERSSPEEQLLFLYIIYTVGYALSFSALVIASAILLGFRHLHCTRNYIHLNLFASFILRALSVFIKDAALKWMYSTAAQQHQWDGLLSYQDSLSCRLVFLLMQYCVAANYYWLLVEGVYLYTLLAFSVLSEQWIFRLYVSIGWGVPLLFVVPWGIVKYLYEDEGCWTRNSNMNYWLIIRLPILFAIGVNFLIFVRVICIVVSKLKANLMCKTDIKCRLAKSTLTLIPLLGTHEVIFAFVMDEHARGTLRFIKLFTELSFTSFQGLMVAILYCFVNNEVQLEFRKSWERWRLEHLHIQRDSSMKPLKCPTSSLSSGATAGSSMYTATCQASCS
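Stable HEK293 clone (constitutively active GLP-1R + cAMP-response luciferase); 200 cells/uL plated, 12 h pre-culture, compound 24 hr, 37 deg C/5% CO2; detection reagent 12 min RT; luminescence.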
RGS4 inh = human RGS4 inhibition; P49798; Transcreener GDP fluorescence polarization, RGS4-accelerated GTP hydrolysis; Potency, µM (titrated, usually from 114 µM), inactives show at the highest dose activity change, negative = inhibition, actives largely listed as inhibitors; 390,000 tested, 0.039% active; note: % is set by controls: 0 for no effect and ±100 for the full control effect; nearly all actives have a fitted effect of over 75% in size
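MLSMR compounds (23 nl, pin-transferred) preincubated 10 min at room temperature with a 500nM (2x) first reagent, then RGS4 at 900nM (2x) plus Transcreener GDP mix added; fluorescence polarization (620/688 nm) read before and after 90 min at 30 °C.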
GLP1R ag = GLP-1 receptor (human) agonism; HEK293 GLP-1R CRE-luciferase, luminescence, 4-6 h; cells express a hypersensitive GLP-1R form; 380,000 tested, 0.007% active; P43220; Potency, µM (series often up to 45.6 µM), without a hit: at the top dose activation, most hits filed as activators; AID 624172; note: % of control where 0% means no effect
HEK293 tox = cytotoxicity counter-screen for GLP-1 receptor inverse agonists. HEK293 cAMP-luciferase reporter cells, luminescence, 24 h. AID 624418. 410,000 tested, 0.13% active. Potency, µM (series often up to 38.3 µM), for inactives: at the top dose activity change, negative = inhibition, hits mostly inhibitors;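 note: loss of luciferase light is scored as toxicity; % is set by controls: 0 for no effect and ±100 for the full control effect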
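Cells in DMEM/10% Nu serum/1% pen-strep, 1536-well format. Pre-incubated 12 h, dosed with 23 nL compound, incubated a further 24 h. Luciferase detection, 12 min at room temp, luminescence.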
PTHR1 agonist = PTHR1 (human) receptor agonism; Q03431; HEK293 GP2 PTHR1 cells, GloSensor cAMP luminescence, 1 h; Potency, µM (series often up to 115 µM), for the others: at the highest dose activation, hits mostly activators; 410,000 tested, 0.075% active; AID 743266; note: nearly all actives have a fitted effect of over 55% in size
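HEK-293-derived GP2 cells expressing PTHR1 and a GloSensor cAMP reporter, 3,000/well, plated overnight, given luciferin plus IBMX (each 0.5 mM as added) for 1 h at 37 °C, then compound for 1 h at 37 °C. Luminescence was read after 15 min at room temperature.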
Numbers without * were called inactive; [ ] = another dose, or the depositor's remark. Calls come from the whole dose curve; as a rule, active = well fitted curve in the direction sought with a large enough effect; inconclusive = small, poorly fitted or top-dose-only effect, or another doubt; inactive = no such curve, though single readings can be large; an effect the other way counts as inactive or inconclusive. Potency is the fitted concentration of half-maximal effect.

What do the screens show for `COc1ccc(-c2cn3ccccc3n2)cc1`?
GLP-1R inv ag: inconclusive; RGS4 inh: 4%; GLP1R ag: -6%; HEK293 tox: 1%; PTHR1 agonist: -87%

Results for Oc1ccc(/C=C/c2ccc3ccccc3n2)cc1 ?
GLP-1R inv ag: inconclusive; RGS4 inh: -4%; GLP1R ag: 20%; HEK293 tox: 176%; PTHR1 agonist: -36%

What do the screens show for `Cc1ccc(C(C(=O)NC2CCCC2)N(C(=O)Cc2cccs2)c2ccc3c(c2)OCCO3)cc1` (stereo not given)?
GLP-1R inv ag: 10µM*; RGS4 inh: 15%; GLP1R ag: -1%; HEK293 tox: -27%; PTHR1 agonist: inactive

Results for COc1ccc(OC)c(CN2CCN(C(=O)CNC(=O)c3ccccc3F)CC2)c1 ?
GLP-1R inv ag: -26%; RGS4 inh: -2%; GLP1R ag: 13%; HEK293 tox: 0%; PTHR1 agonist: -10%

Results for COC(=O)c1c(NC(NC(=O)C(C)C)C(Cl)(Cl)Cl)sc2c1CCC2 (stereo not given) ?
GLP-1R inv ag: 8.9µM*; RGS4 inh: -42%; GLP1R ag: -2%; HEK293 tox: -5%; PTHR1 agonist: -33%

How did CN1C[C@@H]2C(c3ccc(C(F)(F)F)cc3)C3(c4ccc(C#N)cc4)CC2(C3)[C@H]1c1ccccc1 (stereo not given in full) do in these assays?
GLP-1R inv ag: 10µM*; RGS4 inh: 20%; GLP1R ag: -2%; HEK293 tox: -27%; PTHR1 agonist: inactive

How did O=C(c1ccc2c(=O)n3c(nc2c1)CCCCC3)N1CCCCC1 do in these assays?
GLP-1R inv ag: -1%; RGS4 inh: 1%[11.4 µM]; GLP1R ag: 6%; HEK293 tox: -1%; PTHR1 agonist: inactive

What do the screens show for `O=C1[C@H]2[C@@H](c3ccccc3)N[C@]3(CCCN(Cc4ccc(F)cc4)C3=O)[C@H]2C(=O)N1Cc1ccccc1`?
GLP-1R inv ag: -23%; GLP1R ag: -1%; HEK293 tox: -6%; PTHR1 agonist: -5%

Results for CCCCC(c1nnnn1CC1CCCO1)N1CCN(c2nc3ccccc3s2)CC1 (stereo not given) ?
GLP-1R inv ag: 10µM*; RGS4 inh: -23%[11.4 µM]; GLP1R ag: 6%; HEK293 tox: -2%; PTHR1 agonist: -9%

How did COC(=O)C(N)Cc1ccc(O)c(O)c1 (stereo not given) do in these assays?
GLP-1R inv ag: -27%; RGS4 inh: 45%; GLP1R ag: -1%; HEK293 tox: -18%; PTHR1 agonist: inactive

How did Fc1ccccc1C1c2[nH]c3ccccc3c2CCN1Cc1ccoc1 (stereo not given) do in these assays?
GLP-1R inv ag: 8.9µM*; RGS4 inh: -9%; GLP1R ag: 9%; HEK293 tox: 4%; PTHR1 agonist: -8%

Results for CCC1=Nc2cc(C(=O)NCc3ccco3)ccc2Sc2ccccc21 ?
GLP-1R inv ag: inconclusive; RGS4 inh: -27%; GLP1R ag: -5%; HEK293 tox: inconclusive; PTHR1 agonist: -14%

How did Cc1cc2cc(CNC(=S)Nc3ccc(OC(F)(F)F)cc3)ccc2[nH]1 do in these assays?
GLP-1R inv ag: 11µM*; RGS4 inh: 13%; GLP1R ag: -3%; HEK293 tox: inconclusive; PTHR1 agonist: inactive

Results for CCN(CC)C(=O)Oc1ccc(Cl)c2cccnc12 ?
GLP-1R inv ag: -9%; RGS4 inh: 5%; GLP1R ag: 16%; HEK293 tox: 1%; PTHR1 agonist: inactive

What do the screens show for `Cc1ccccc1CNC(=O)Cn1nc(C)c2nn(-c3ccc(Cl)cc3)c(C)c2c1=O`?
GLP-1R inv ag: -8%; RGS4 inh: -6%; HEK293 tox: -1%; PTHR1 agonist: -54%

Results for CCCCCCCCN1C(=O)[C@H](CC(=O)N2CCCC2)C[C@@]2(C(=O)OC)CC(C)(C)CC=C12 ?
GLP-1R inv ag: inconclusive; HEK293 tox: -5%; PTHR1 agonist: -42%

How did CCc1ccc(NC(=O)CSc2nc(=O)n(CCN(C)C)c3c2CCCC3)cc1 do in these assays?
GLP-1R inv ag: inconclusive; RGS4 inh: -17%; GLP1R ag: 23%; HEK293 tox: -36%; PTHR1 agonist: -13%
